The term inhibition denotes the relative decrease from the control value, in per cent.

Consider ten molecules from PubChem BioAssay AID1053188 (Broad Institute, 2014).

Structures are written as SMILES. Where “and” joins values, the source holds several entries; their conditions need not be identical. Equal entries are not always repeated. Hit rate of the full screen: of about 83,000 compounds, about 780 (0.94%) were called active. Many of the other results were omitted from the sample, so actives are more common in it than they were. A number with no mark means an inactive call.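 How the source made its calls: active means mean inhibition of at least 50% with a set share of replicates also reaching that level; inconclusive means no clear call, values can overlap the other calls; inactive means the rest.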

The assay in a line: inhibitors of CD40-induced NF-kB signaling, primary screen, BL2 cells, luciferase reporter, single point (AID 1053188).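 Further: 0% = neutral control wells and 100% = IKK inhibitor VII at 50 µM.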 The settings on record: CD40L-induced, 4 h, at 10 µM, active compounds read high.
For the molecule `CC(=O)OC1C2(CC3N4C(=O)C5(CO)SSC4(CC31O)C(=O)N5C)OC(C)C(C)(C)C2=O` (stereo not given), the inhibition is 107% (active).
For `CCOC(=O)C1(CCc2ccccc2)CCN(Cc2ccco2)CC1` the value was 11.2%; for `Cc1ccc(C(C)C)c(OCC(=O)N2CCN(CC(=O)N3CCOCC3)CC2)c1`, -7.63%.
The result for `CCC(C)(O)C(=O)OC1C(=O)OC2CC3C(C)=CC(=O)C(O)C3(C)C3C4(O)OCC23C1C(C)C4O` (stereo not given) reads 107% (active).
Consider `CC(=O)N1C[C@@H]2C(c3ccc(Br)cc3)[C@H](C1)N2C` (stereo not given in full), for which the inhibition is -3.1% and 2.67%.
For `Cc1nc2ccc(N3CCN(C)CC3)cc2nc1C` the value was -20.7%; for `Cc1nn(-c2ccccc2)c(C)c1NC(=O)COC(=O)Cc1ccccc1`, 3.56%.
For `c1ccc(CC2CCCCN2)cc1` (stereo not given) the value was -1.33%.
The result for `N=c1ccccn1Cc1ccccc1` reads 5.42%; that for `Cc1cc(C(=O)OCC(=O)Nc2c(F)cccc2F)c(C)n1C1CC1`, -11.1%.
